The full list was thinned out, with hits kept by preference.
Pf Dd2 inh – qHTS Primary assay for Inhibitors of Plasmodium falciparum Dd2 growth in vitro. P. falciparum Dd2 growth, SYBR Green, 72 h. Potency, µM (doses to about 28.9 µM), for inactives: top-dose activity, negative = inhibition, most hits filed as inhibitors. actives 4.3% (n = 120,000); active means well fitted inhibition curve with a large enough effect;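 further: plate controls were DMSO vehicle for no effect and reference drug for full effect; nearly all actives have a fitted effect of over 65% in size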
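Infected erythrocytes (Dd2, 0.3% parasitemia, 2.5% hematocrit final) are added to compound in RPMI-1640/Albumax II medium, grown 72 h at 37C in low oxygen, then lysed with saponin/Triton-X containing SYBR Green and read by fluorescence.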
Starred values were filed as active, the others as inactive; i = inactive; [ ] = dose if it differs, or a comment. Potency means the concentration at half of the fitted maximal effect.

SMILES	Pf Dd2 inh
COc1ccc2nc(N(Cc3cccnc3)C(=O)C3COc4ccccc4O3)sc2c1 (configuration not stated)	i
CN1CCc2c([nH]c3ccccc23)C12CCN(C(=O)Cc1cccnc1)CC2	-27%
CCN(CC)S(=O)(=O)c1ccc2c(c1)N(CC(=O)Nc1ccc(F)cc1)C(=O)CO2	19%
CC(C)c1noc(-c2cn(C3CCN(C(=O)COc4ccc(F)cc4)C3)nn2)n1 (configuration not stated)	223%
O=C1COCCN1C1CCN(Cc2ccsc2)CC1	15%[44.1 µM]
CC(C)N1C[C@@H]2C[C@H]1C(=O)N(Cc1ccc(OC(F)(F)F)cc1)c1ccccc1O2	11µM*
COc1cccc2ccc(-c3c(-c4ccccc4)ncn3CCNC(C)=O)nc12	-28%
Cc1onc(-c2ccccc2)c1C(=O)N1CCOCC(O)(CN2CCCC2)C1 (configuration not stated)	-7%
COCC1CN(C(=O)c2nccn2C)CC12CCNCC2 (configuration not stated)	18%
COc1ccc(-c2nn(C)c3sc(C(=O)NCCN(C)C)cc23)cc1OC	-32%
CN(C(=O)NC1CCCC1)C1CCc2ccccc2C1 (configuration not stated)	-8%[44.1 µM]
COc1cc(NC(=O)CC2CCCN(c3cnn(C)c(=O)c3)C2)cc(OC)c1 (configuration not stated)	i
CCOC(=O)c1c(C)sc(-c2c(-c3ccc(OC)c(F)c3)[nH]c3c2c(=O)[nH]c(=O)n3C)c1O	428%[5.79 µM]
Cc1ccc(-n2cc(CN(C)C(C)C(=O)N(C)C)c(-c3cccc(C)c3)n2)cc1 (configuration not stated)	4µM*
CCCNC(=O)NC[C@@H]1C=C(C)[C@H](Cc2nc3ncccc3[nH]2)C[C@H]1C(C)C	i
CNC(=O)c1c(NC(=O)/C=C/c2ccccc2Cl)sc2c1CCC2	-17%
COC(=O)[C@@H]1Cc2c([nH]c3ccccc23)[C@H]2C[C@H](NCCN3CCOCC3)C[C@@H](c3ccc(F)cc3)N21	11µM*
COc1cccc2cc(-c3nnc(-c4ccc(Cl)cc4)o3)c(=O)oc12	52%
CCOc1ccc(CNC(=O)c2nn(-c3ccc(OC)cc3)c(=O)c3c2c2ccccc2n3C)cc1	50%
Cc1noc(-c2ccn3c(CNC(=O)c4ccco4)nnc3c2)n1	-15%
O=C(C1CCCO1)N1CCN(Cc2ccc(=O)n(CC3CC3)c2)CC1 (configuration not stated)	14%
O=C(NC1(CN2CCOCC2)CCCC1)c1ccc(C2CCCNC2)cc1 (configuration not stated)	-11%
COc1cccc(CN2C(=O)OC3(CCN(C(=O)c4cccc(C#N)c4)CC3)C2(C)c2cccnc2)c1 (configuration not stated)	i
CCOC(=O)c1ccc(NC(=O)C2CCCN(c3ccc(Sc4ccc(C)cc4)nn3)C2)cc1 (configuration not stated)	5.6µM*
O=c1c2sc3ccccc3c2n(Cc2cccc(Cl)c2)c(=O)n1Cc1ccc(F)cc1	-17%
SMILES	Pf Dd2 inh
COCCNC(=O)c1ccc2c(c1)ncn2-c1cc(C)ccc1OC	-11%
COc1cc(CN2CCc3nc(N4CCN(C)CC4)[nH]c(=O)c3CC2)cc(OC)c1OC	i[5.79 µM]
Cc1nn(C)c(C)c1S(=O)(=O)N1CCCC1c1noc(COc2ccc(F)cc2)n1 (configuration not stated)	-13%
CCn1ccc2sc(C)c(C(=O)O)c2c1=O	-9%
CNC(C)c1ccc(C(F)(F)F)cc1 (configuration not stated)	15%[44.1 µM]
CC(=O)Nc1ccc(CNC2(Cc3cc(-c4ccccn4)on3)COC2)cc1	-18%[44.1 µM]
O=C(c1csc2nc(-c3ccc(C(F)(F)F)cc3)cn12)N1CCN2CCCC2C1 (configuration not stated)	4%
Cc1nn2c(c1-c1ccccc1OCc1ccccc1)N(C(=O)CCc1cccnc1)CCC2	i
C=CCNC(=O)c1ccc2cc[nH]c2n1	13%[44.1 µM]
O=C1Nc2ccccc2CC12CCCN2CC1CCOCC1 (configuration not stated)	-7%
CC(C)NC(=O)N1CCC2(CC1)CN(C(=O)c1ccc3[nH]ccc3c1)Cc1ccccc1O2	13µM*
CC1=C(c2ccc(Cl)cc2)S(=O)(=O)N=C1N1CCN(c2cccc(C)c2C)CC1	-14%
CC(C)c1noc([C@@H]2Cc3nc[nH]c3CN2C(=O)Nc2ccc(Cl)cc2)n1	i
CNCC(=O)N1CCCC(c2nnc(CN3CCOCC3)n2C)C1 (configuration not stated)	2%
O=C(Nc1ccc([C@H]2OCC(=O)N(Cc3ccc(F)cc3)[C@@H]2CO)cc1)C1CCOCC1	-16%
CC(C)(C)c1ccc(C(=O)Nc2onc3c2CCCC3)cc1	7.9µM*
COCCN1CC2(CCCN(c3cc(C)c4ccccc4n3)C2)CCC1=O (configuration not stated)	-8%
CC[C@H]1CN(S(=O)(=O)c2ccc(OC)cc2)CC[C@H]1CC(=O)NCc1cccc2ccccc12	8%
CCCN(CC1CCOC1)C(=O)Nc1cccc(Cl)c1C (configuration not stated)	11%[5.79 µM]
Cc1noc([C@@H]2CN(C(=O)c3cn[nH]c3)C[C@H]2C(N)=O)n1	i
COc1cccc(NC(=O)N[C@H](C)c2onc(-c3ccc(F)cc3)c2C(=O)O)c1	i
CN(C)C[C@@H]1CN(S(C)(=O)=O)C[C@H]1NC(=O)c1cscn1	i
CCCOC(=O)c1c(NC(=O)c2nc3ncccn3n2)sc(C(=O)OCC)c1C	2.8µM*
O=C1NCc2ccccc2CC12CCN(Cc1cc(F)ccc1F)CC2	0%
O=C(NC1CCCC1)c1ccc2c(=O)n(Cc3ccccc3)c(SCc3cccc(F)c3)nc2c1	17%
SMILES	Pf Dd2 inh
COc1cccc(NC(c2nnc(-c3ccccc3)o2)c2ccc(F)cc2Cl)c1 (configuration not stated)	10µM*
C[C@H](O)c1onc(-c2ccc(Cl)cc2)c1C(=O)NC1CC1	-14%[44.1 µM]
COc1cc(CN2CCC3(CC2)[C@H](O)C[C@@H]3OCCN)cc(OC)c1	-3%
CCOC(=O)c1sc(NC(=O)C2c3ccccc3Oc3ccccc32)c(C#N)c1C	-18%
COc1ccccc1N1CCN(C(=O)c2ccc(Nc3nc4ccccc4n4nnnc34)cc2)CC1	10µM*
COc1ccc(CCNC(=O)c2cccc(Nc3nc4ccccc4nc3-n3nc(C)cc3C)c2)cc1OC	-14%
COc1ccc(-n2nc(C3CCCN(C(=O)C(C)(C)C)C3)[nH]c2=O)cc1 (configuration not stated)	i
O=C(c1cccc(F)c1)N1CCCC(c2noc(COc3ccccc3F)n2)C1 (configuration not stated)	i
Cc1ccc(NC(=O)C2CCN(S(=O)(=O)c3cccc4nonc34)CC2)cc1C	12%
COc1cc(F)c(CN2CC[C@@](O)(C3CC3)[C@H](C)C2)cc1OC	i
COC(=O)c1ccc(C2Nc3c(C)cccc3-c3cc(C)nn32)cc1 (configuration not stated)	0.45µM*
Cc1cc(C(=O)N2CC[C@H]3C(=O)NCCCCCCN(Cc4ccncc4)[C@@H]3C2)n(C)n1	-1%
CN(C)CCNC(=O)c1nc2nc(-c3ccccc3)c(-c3ccc(Cl)cc3)cc2n1C	5µM*
Cc1ccc(S(=O)(=O)c2cn(Cc3ccccc3)c3cc(N4CCCC4)c(F)cc3c2=O)cc1C	10µM*
CN1CCCC1CCNc1nccc(-c2cnn(-c3ccc(F)cc3)c2)n1 (configuration not stated)	8.9µM*
O=C1CCC(C(=O)N[C@@H]2COCC[C@@H]2OCc2cscn2)=NN1	-3%

Assay outcomes (PubChem BioAssay)
